Hit rate of the full screen: of about 310,000 compounds, about 1,200 (0.39%) were called active. No rule for the calls is given here. The list is a sample of the results. Potency and affinity values are given separately.
Each compound was assayed against Large T antigen (Simian virus 40) (UniProt P03070) (assay: TAg ATPase/helicase activity blockers – biochemical (AID 1903)). Settings: SV40 large T antigen ATPase/helicase inhibition assay; at 20 µM; stronger effect = higher value.
Large T antigen (Simian virus 40), sequence (P03070 whole entry, looked up): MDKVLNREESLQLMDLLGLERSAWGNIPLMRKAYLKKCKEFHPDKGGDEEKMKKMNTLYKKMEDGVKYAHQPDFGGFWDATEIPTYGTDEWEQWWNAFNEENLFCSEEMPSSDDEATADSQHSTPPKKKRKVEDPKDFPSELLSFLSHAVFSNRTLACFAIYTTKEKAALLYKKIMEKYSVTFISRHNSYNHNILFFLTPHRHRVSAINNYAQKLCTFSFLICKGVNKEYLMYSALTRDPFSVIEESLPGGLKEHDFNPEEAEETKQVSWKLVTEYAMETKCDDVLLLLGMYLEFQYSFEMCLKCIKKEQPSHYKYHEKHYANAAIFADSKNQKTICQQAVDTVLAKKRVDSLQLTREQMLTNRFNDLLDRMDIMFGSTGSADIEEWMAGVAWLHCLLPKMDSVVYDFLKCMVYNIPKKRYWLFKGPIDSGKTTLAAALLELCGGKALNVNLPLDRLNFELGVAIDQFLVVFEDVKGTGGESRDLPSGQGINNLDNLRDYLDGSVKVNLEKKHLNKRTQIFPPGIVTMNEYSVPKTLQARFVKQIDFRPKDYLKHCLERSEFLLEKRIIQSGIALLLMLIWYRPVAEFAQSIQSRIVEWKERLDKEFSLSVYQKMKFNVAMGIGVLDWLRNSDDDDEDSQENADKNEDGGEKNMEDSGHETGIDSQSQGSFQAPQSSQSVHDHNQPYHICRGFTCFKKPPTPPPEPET

inhibition, inactive:
CCCc1nnc(NC(=O)C(C)N2C(=O)C3C4C=CC(C4)C3C2=O)s1 (stereo not drawn) 4.05%, c1ccc(-c2nnnn2-c2ccccc2)cc1 12.4%, Cc1ccc(-n2nnnc2C(Cl)c2nnnn2-c2ccc(C)cc2)cc1 7.23%, Cc1ccc(-c2nnnn2-c2ccc(C)cc2)cc1 -0.57%, c1ccc(-n2nnnc2Cc2nnnn2-c2ccccc2)cc1 -7.53%, COc1cc(OC)cc(C(=O)N[C@H](C(=O)Nc2cccc(S(=O)(=O)N3CCCC3)c2)C(C)C)c1 11.5%, O=C(Nc1cccc(-c2cn3c(n2)SCC3)c1)c1ccc(Br)o1 7.7%, COc1ccccc1OCCC(=O)NCc1ccc2c(c1)OCO2 8.06%, Cc1[nH]c2ccccc2c1C(=O)COC(=O)c1cccc(S(=O)(=O)N2CCCCC2)c1 7.32%, CC(=O)Nc1ccc(N/C=C2/CCCC2=O)cc1 16.2%, Cc1ccc(N/C=C2\CCCCC2=O)c(C)c1 8.76%, Cc1ccccc1NC(=S)NCc1ccccc1 7.25%, CCOC(=O)c1cccc(Nc2nc(-c3cccnc3)nc3ccccc23)c1 6.16%, COc1ccc(CNC(=O)CSc2nnc(C)c(=O)[nH]2)cc1 8.06%, O=C1CC(Nc2ccc(N3CCOCC3)cc2)C(=O)N1c1ccccc1 (stereo not drawn) 21.4%, O=C1CC(Nc2ccccc2)C(=O)N1c1ccc(N2CCOCC2)cc1 (stereo not drawn) 6.8%, S=c1[nH]nc(C2CCCCC2)n1/N=C/c1ccc(Br)cc1 0.57%, CCOc1cc(CNCCO)cc(Br)c1OCc1cccs1 10.3%, CCN(CC)S(=O)(=O)c1ccc(NC(=O)c2cnccn2)cc1 19.6%, CCN(C(=O)CN1CCN(c2ccc(OC)cc2)CC1)c1c(N)n(Cc2ccccc2)c(=O)[nH]c1=O 21.5%, CCN(C(=O)CN1CCN(c2ccccc2)CC1)c1c(N)n(Cc2ccccc2)c(=O)[nH]c1=O 14.1%, Cc1ccc(C(=O)N/C(=C\c2ccc3c(c2)OCO3)C(=O)Nc2ccc(C(=O)O)cc2)cc1 1.87%, CCC1CCc2sc(C(=O)OCC(=O)N(CCOC)c3c(N)n(Cc4ccccc4)c(=O)[nH]c3=O)cc2C1 (stereo not drawn) 16.3%, COCCN(C(=O)COC(=O)c1cc2c(s1)CCCC2)c1c(N)n(Cc2ccccc2)c(=O)[nH]c1=O 4.52%, CCN1/C(=C2/SC(=S)N(NC(C)=O)C2=O)Sc2ccccc21 0.32%, Cc1ccc(-n2cc(CNCC3CC(=O)N(C4CC4)C3)c(-c3cccc(C)c3)n2)cc1 (stereo not drawn) 4.43%, CCOc1ccc(N=Cc2ccc3ccccc3c2)cc1 21.9%, O/N=C/c1ccc2ccccc2c1 70.8%, COc1ccc(S(=O)(=O)N(C)c2ccc(OC(=O)C(C)Oc3ccc(F)cc3)cc2)cc1 (stereo not drawn) 13%, N/C(=N\N=C\c1ccc2c(c1)OCO2)c1nonc1N 7.74%, Cc1cc(=O)oc2c(CN3CCCC3)c(O)ccc12 4.61%, Cc1cc(=O)oc2c(CN(CC(C)C)CC(C)C)c(O)ccc12 15.8%, COc1ccc(CCN2C(=NC(=O)CC(C)C)SC3CS(=O)(=O)CC32)cc1 (stereo not drawn) 0.43%, CCCOc1ccc(/C=N/NC(=O)c2nnn(-c3nonc3N)c2-c2cccs2)cc1OC 10.3%, COc1cc(/C=N/NC(=O)c2cccc([N+](=O)[O-])c2)cc(OC)c1O 20.1%, COc1cc(/C=N/NC(=O)c2cccs2)ccc1OCc1ccccc1 -0.01%, COc1ccc(/C=N/NC(=O)c2nnn(-c3nonc3N)c2-c2cccs2)cc1OC 7.55%, COc1cc(/C=N/NC(=S)Nc2cccc(C(=O)O)c2)cc(OC)c1OC 5.01%, O=C(CNC(=O)c1cccc(F)c1)N/N=C/c1cccc([N+](=O)[O-])c1 16.8%, COc1cccc(/C=N/NC(=O)c2cccs2)c1 -1.95%, COc1ccc(/C=N/NC(=S)Nc2cccc(C(=O)O)c2)cc1OC 19.3%, COc1cc(OC)c(C(=O)NCC2CCCO2)cc1OC (stereo not drawn) -5.36%, CS(=O)(=O)N1CCCC(C(=O)Nc2ccccc2F)C1 (stereo not drawn) 1.68%, O=C(O)c1cccc(NC(=O)c2ccccc2NC(=O)c2ccccc2F)c1 9%, Cc1ccc(NC(=O)CN(C)CC(=O)Nc2ccccc2C#N)cc1 8.84%, CC(Oc1ccc(Br)cc1)C(=O)O/N=C(\N)c1ccncc1 (stereo not drawn) 2.31%, COc1cccc(C(=O)C2CCCN(Cc3cn(C)nc3-c3ccccc3)C2)c1 (stereo not drawn) -3.2%, COc1cc2[nH]c(-c3cccc(F)c3)cc(=O)c2cc1OC 16.1%, CN(CC(=O)Nc1ccc(S(N)(=O)=O)cc1)Cc1ccccc1F 4.84%, COc1ccc(/C=N/NC(=O)c2cccc([N+](=O)[O-])c2)cc1OC 22.1%, COc1cc(/C=N/NC(=O)c2ccccc2O)ccc1OCC(=O)Nc1ccccc1 13.3%, COc1ccc(/C=N/NC(=O)c2cnccn2)cc1O 26.2%, COc1ccc(/C=N/NC(=O)c2cccc([N+](=O)[O-])c2)cc1O 29.7%, COc1ccc(/C=N/NC(=O)C2COc3ccccc3O2)cc1OC (stereo not drawn) -1.14%, COc1cc(/C=N\NC(=O)C2COc3ccccc3O2)cc(OC)c1O (stereo not drawn) 37.5%, COc1cc(/C=N/NC(=O)c2cnccn2)cc(OC)c1OC -1.61%, O=C(CC1SC(=O)NC1=O)Oc1ccc(/C=N/NC(=O)c2ccccc2O)cc1 (stereo not drawn) 48.3%, N#CCc1c(C#N)c(N)nc(N2CCOCC2)c1C#N 5.53%, CN(Cc1ccccc1)S(=O)(=O)c1ccc(NC(=O)c2ccccc2C(=O)O)cc1 4.64%, Cc1ccc(Cn2cnc3sc4c(c3c2=O)CCC4)c(C)c1 9.2%, O=C(N/N=C\C=C\c1ccc2c(c1)OCO2)C1COc2cc3ccccc3cc2O1 (stereo not drawn) 7.25%, COc1ccc(C(=O)Nc2cc(C)on2)cc1OC 4.7%, O=C(O)c1sccc1Oc1ccc(NS(=O)(=O)c2ccccc2)cc1 9.58%, O=C(OCc1nc2ccccc2[n+]([O-])c1C(=O)c1ccccc1)c1cccs1 8.13%, CCOc1cc(/C=N/NC(=O)c2c(-c3ccccc3)noc2C)ccc1O 34.1%, COc1cc(/C=N/NC(=O)c2cc(C3CC3)[nH]n2)cc(OC)c1OC 8.67%, COc1ccc(/C=N/NC(=O)c2cc(C3CC3)[nH]n2)cc1OC 11.7%, COc1cc(C(=O)N/N=C/c2ccc(OC(=O)c3ccccc3)c(OC)c2)ccc1O 23.2%, COc1cc(/C=N/NC(=O)c2c(-c3ccccc3)noc2C)cc(OC)c1OC 0.27%, COc1cc(/C=N/N(c2ccccc2)c2ccccc2)ccc1O 18.7%, CCOc1ccc(/C=N/N(C)c2ccccc2)cc1OC 3.32%, COc1cc(/C=N/NC(=O)c2cc[n+]([O-])cc2)ccc1O 27.9%, Cc1c(NS(=O)(=O)c2ccc(Br)s2)c(=O)n(-c2ccccc2)n1C 3.2%, O=C(NCCc1ccco1)c1cc(COc2cccc(C(F)(F)F)c2)on1 29.7%, CCc1ccc(CN2CCC(n3nccc3NC(=O)Cc3ccccc3)CC2)o1 13.5%, Cc1ccc(N(CC(=O)N/N=C/c2cccc(Br)c2)S(C)(=O)=O)cc1 9.07%, CC(C)(C)c1cc(C(=O)N/N=C/c2ccc(F)cc2)n(-c2ccccc2)n1 -0.35%, CC(C)(C)c1cc(C(=O)N/N=C/c2ccccc2O)n(-c2ccccc2)n1 19.8%, CCOc1cc(/C=N\NC(=O)c2c(C)nc3ccccn23)ccc1O 35%, Cc1cc(C)n2nc(C(=O)N/N=C/c3ccc(Cl)cc3)nc2n1 6.6%, COc1cc(/C=N/NC(=O)c2cc3ccccc3[nH]2)ccc1O 27.5%, COc1ccc(OC)c(/C=N\NC(=O)c2c(C)nc3cc(C)ccn23)c1 11.2%, Cc1ccc(/C=N/NC(=O)c2nc3nc(C)cc(C)n3n2)cc1 22.5%, COc1cc(/C=N/NC(=O)c2cccc(C(=O)N/N=C/c3ccc(O)c(OC)c3)n2)ccc1O -2.1%, COc1ccc(S(=O)(=O)N2CCCC(C(=O)NCCC(C)C)C2)cc1 (stereo not drawn) 5.62%, Cc1cccc(NC(=O)c2cc(-c3cc(C)c(C)cc3O)n[nH]2)c1 4.66%, CCOC(=O)Cc1c(C)nc(SC)[nH]c1=O 1.67%, Cc1nn(C)c(Oc2ccccc2)c1CCNC(=O)CCl -0.24%, COc1cccc(OC)c1C(=O)Nc1ccc(S(=O)(=O)Nc2cc(C)nc(C)n2)cc1 20.7%, COc1ccc(N(CC(=O)NCc2ccncc2)S(=O)(=O)c2ccccc2[N+](=O)[O-])c(OC)c1 2.38%, COc1ccc(/C=N/NC(=O)c2ccc3nc[nH]c3c2)cc1OC 3.44%, COc1cc(/C=N/NC(=O)c2ccc3nc[nH]c3c2)cc(OC)c1OC 8.71%, COCCSc1nc2c(c(=O)[nH]c(=O)n2C)n1CCCc1ccccc1 3.03%
